A selection: hits, their analogues and other compounds. The true share with any hit is near 8.5%.
ALDH1A1 block: ALDH1A1 (human) enzyme inhibition; P00352; Purified ALDH1A1, NADH fluorescence, propionaldehyde substrate; Potency, µM (series often up to 75.3 µM), inactives show top-dose activity, negative = inhibition, actives largely listed as inhibitors; 220,000 compounds, 7.3% hits; AID 1030;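 note: potency is the fitted concentration of half-maximal effect; plate controls were no enzyme wells and a reference inhibitor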
GoLoco inh red: inhibitors of human Gai1-RGS12 GoLoco interaction (red fluorophore); P63096; Gai1:RGS12 GoLoco peptide FP, rhodamine, 10 min; Potency, µM (series often up to 61.6 µM), for the others: top-dose activity, negative = inhibition, actives largely listed as inhibitors; 230,000 compounds, 0.44% hits; AID 880; active = well fitted inhibition curve with a large enough effect, not every such curve was filed as active; inactive = no such curve, though single readings can be large or run the other way; note: potency is the fitted concentration of half-maximal effect; nearly all actives have a fitted effect of over 30% in size
Target sequence (P63096 whole entry, looked up): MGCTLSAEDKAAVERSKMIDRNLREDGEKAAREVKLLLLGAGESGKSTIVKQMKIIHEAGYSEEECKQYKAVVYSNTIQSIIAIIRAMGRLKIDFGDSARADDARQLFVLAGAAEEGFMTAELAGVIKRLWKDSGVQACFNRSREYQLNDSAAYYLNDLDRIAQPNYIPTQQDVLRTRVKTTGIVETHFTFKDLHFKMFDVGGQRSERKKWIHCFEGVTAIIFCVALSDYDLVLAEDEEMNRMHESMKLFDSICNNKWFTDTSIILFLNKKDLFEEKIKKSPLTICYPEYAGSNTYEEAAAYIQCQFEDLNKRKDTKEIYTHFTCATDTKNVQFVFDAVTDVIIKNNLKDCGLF
Sfp inh: blocks B. subtilis Sfp PPTase activity. 310,000 compounds, 3.5% hits. Q9F4F7. Potency, µM, without a hit: largest response in the series, negative = inhibition, most hits filed as inhibitors. AID 1490. Biochemical Sfp PPTase activity, qHTS; active = well fitted curve in the direction sought with a large enough effect; inconclusive = small, poorly fitted or top-dose-only effect, or another doubt; inactive = no such curve, though single readings can be large; an effect the other way counts as inactive or inconclusive;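 note: the enzyme is Sfp with the accession as filed and its product quenches rhodamine fluorescence; potency is the fitted concentration of half-maximal effect; 0% = enzyme reaction without inhibitor and -100% = no enzyme wells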
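Reaction rates are the 30-min fluorescence difference (ex 525, em 598 nm) in wells containing 15 nM Sfp, 5 uM rhodamine-CoA and 12.5 uM BHQ-2-YbbR at pH 7.6 with 10 mM MgCl2.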
NPSR antagonist: neuropeptide S receptor (human) antagonism, cAMP; Q6W5P4; CHO-NPSR cells, cAMP TR-FRET, antagonist mode; Potency, µM (top dose mostly 38.3 µM), for inactives: at the top dose activity change, negative = inhibition, usual class: inhibitors; 220,000 compounds, 1% hits; AID 1461; active = well fitted curve in the direction sought with a large enough effect; inconclusive = small, poorly fitted or top-dose-only effect, or another doubt; inactive = no such curve, though single readings can be large; an effect the other way counts as inactive or inconclusive; note: potency is the fitted concentration of half-maximal effect; nearly all actives have a fitted effect of over 50% in size
KDM4E inh: inhibitors of human JMJD2E histone demethylase; B2RXH2; JMJD2E catalytic domain, FDH-coupled NADH fluorescence (FDH is formaldehyde dehydrogenase); Potency, µM (top dose mostly 57.1 µM), inactives show top-dose activity change, negative = inhibition, usual class: inhibitors; 230,000 compounds, 1.6% hits;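 note: potency is the fitted concentration of half-maximal effect; 0% = wells with enzyme and -100% = buffer wells without enzyme; nearly all actives have a fitted effect of over 50% in size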
Target sequence (B2RXH2 1-337 limits assumed): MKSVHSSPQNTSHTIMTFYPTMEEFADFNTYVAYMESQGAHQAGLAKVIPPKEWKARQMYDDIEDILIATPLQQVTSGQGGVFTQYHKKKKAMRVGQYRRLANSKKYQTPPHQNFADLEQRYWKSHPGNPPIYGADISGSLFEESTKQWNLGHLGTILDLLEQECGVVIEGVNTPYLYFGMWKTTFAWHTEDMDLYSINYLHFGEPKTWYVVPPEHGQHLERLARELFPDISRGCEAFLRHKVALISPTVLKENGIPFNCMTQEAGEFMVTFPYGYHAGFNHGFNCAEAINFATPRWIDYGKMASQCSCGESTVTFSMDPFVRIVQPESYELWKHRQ
Coupling enz: counter-screen for Giardia aldolase inhibitors: coupling enzyme system. activity change, negative = inhibition, % at 58.2 µM, hits read low. AID 2472. coupling enzyme system counterscreen, AmpLite Red fluorescence. 290,000 compounds, 0.67% hits; in the data active = activity change below about -30%
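Coupling enzymes only (glyceraldehyde-3-phosphate) + compound, at 57.5 uM final, 10 min RT; add substrate/coupling/AmpLite Red mix, 20 min RT; fluorescence ex 525/em 598 nm. Actives flag coupling-system interference.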
Starred values were filed as active, the others as inactive; [ ] = dose if it differs, or a comment. Unless noted, calls come from the whole dose curve; as a rule, active = well fitted inhibition curve with a large enough effect (not every such curve was filed as active); inconclusive = small, poorly fitted or top-dose-only effect, or another doubt; inactive = no such curve, though single readings can be large or run the other way. Unless noted, % is set by controls: 0 for no effect and ±100 for the full control effect.

COc1ccc(C(=O)N/N=c2\oc3ccccc3cc2C(=O)NCc2ccccc2)cc1 was read as ALDH1A1 block 11µM*, GoLoco inh red 12%, Sfp inh 12%, NPSR antagonist inconclusive, KDM4E inh 1% and Coupling enz -2.
`Cc1occc1-c1nnc(SCC(=O)Nc2ccccc2-c2ccccc2)n1C` gave ALDH1A1 block 22µM*, GoLoco inh red 6%, Sfp inh -1%, NPSR antagonist -3%[46.1 µM], KDM4E inh -1% and Coupling enz 2.
CCOC(=O)C1(CCCc2ccccc2)CCN(C(=O)CCc2cnn(C)c2)CC1 was read as ALDH1A1 block inconclusive, GoLoco inh red 6%, Sfp inh 10%, NPSR antagonist -12%, KDM4E inh -9% and Coupling enz 7.
Screening COc1cc([N+](=O)[O-])ccc1NC(=O)Cn1ccsc1=N returned ALDH1A1 block 8.9µM*, GoLoco inh red -8%, Sfp inh 2%, NPSR antagonist -6%, KDM4E inh -2% and Coupling enz 3.
COc1ccc(-c2cc(CNS(=O)(=O)c3ccccc3)on2)cc1 was read as ALDH1A1 block inconclusive, GoLoco inh red 6%, Sfp inh -5%, NPSR antagonist -9%, KDM4E inh -5% and Coupling enz 0.
COc1ccc(C2c3sc(=O)[nH]c3SC3C4CCC(C4)C23)cc1OC (configuration not stated) was read as ALDH1A1 block inconclusive, GoLoco inh red 3%, Sfp inh 2%, NPSR antagonist 7.9µM*, KDM4E inh 7% and Coupling enz 3.
Screening O=C(Nc1nc(-c2ccccn2)cs1)c1ccco1 returned ALDH1A1 block 35µM*, GoLoco inh red 22%, Sfp inh -50%, NPSR antagonist -38%, KDM4E inh inconclusive and Coupling enz -9.
For CCOc1ccc(/C=N/NC(=O)c2[nH]ncc2Br)c(O)c1 the results were ALDH1A1 block 11%, GoLoco inh red 8%, Sfp inh 21%, NPSR antagonist -19%, KDM4E inh inconclusive and Coupling enz -6.
For O=C(O)CC(NC(=O)C12CC3CC(CC(C3)C1)C2)c1ccc(OC2CCCC2)cc1 (configuration not stated) the results were ALDH1A1 block 8%, GoLoco inh red 2%, Sfp inh 15%, NPSR antagonist -17%, KDM4E inh 4% and Coupling enz 7.
`Clc1ccccc1CSc1nnc(-c2cccnc2)n1Cc1ccco1` gave ALDH1A1 block 7.9µM*, GoLoco inh red 14%, Sfp inh -30%, NPSR antagonist 8%[46.1 µM], KDM4E inh inconclusive and Coupling enz 3.
`COc1cc(C(c2sc3nc(C)nn3c2O)N2CC(C)OC(C)C2)cc(OC)c1OC` (configuration not stated) gave ALDH1A1 block 4%, GoLoco inh red 12%, Sfp inh 19%, NPSR antagonist 2%[46.1 µM], KDM4E inh -7% and Coupling enz -3.
Screening Cc1ccc(S(=O)(=O)NCCNc2ccc([N+](=O)[O-])cc2)cc1 returned Sfp inh 5% and Coupling enz 0.
Screening CCOc1ccc2[nH]c(=O)c(CN(CCO)Cc3nnnn3CCc3ccccc3)cc2c1 returned ALDH1A1 block inconclusive, GoLoco inh red 11%, Sfp inh -11%, NPSR antagonist -10%[46.1 µM], KDM4E inh inconclusive and Coupling enz -1.
For O=c1c(=O)n(O)c2ccccc2n1O the results were ALDH1A1 block 2%, GoLoco inh red 8%, Sfp inh 79µM*, NPSR antagonist 12%[7.67 µM], KDM4E inh inconclusive and Coupling enz -11.
Screening O=C(CSc1nnc(CNC(=O)c2ccco2)o1)c1ccccc1 returned ALDH1A1 block 13%, GoLoco inh red -6%, Sfp inh 71µM*, NPSR antagonist -10%[46.1 µM], KDM4E inh 7% and Coupling enz 3.
For O=C1c2cccc3c([N+](=O)[O-])ccc(c23)C(=O)N1c1ccc(Cl)cn1 the results were ALDH1A1 block -8%, GoLoco inh red -7%, Sfp inh -13%, NPSR antagonist 5µM*, KDM4E inh -11% and Coupling enz -14.
Screening COc1cc(NC(=O)c2cc(S(=O)(=O)N3CCCCC3)c[nH]2)cc(OC)c1 returned Sfp inh 15% and Coupling enz -3.
For O=C1CC2(CCCC2)CC(=O)N1CCNC[C@H]1COc2ccccc2O1 the results were ALDH1A1 block inconclusive, GoLoco inh red 4%, Sfp inh -4%, KDM4E inh 3% and Coupling enz 1.
Screening CC1(C)CC(=O)c2sc(NC(=O)c3cccs3)nc2C1 returned ALDH1A1 block 16µM*, GoLoco inh red 3%, Sfp inh 14%, NPSR antagonist inconclusive, KDM4E inh 7% and Coupling enz 7.
Screening COc1ccc(-n2sc3c(c2=S)-c2cc(OC)ccc2NC3(C)C)cc1 returned ALDH1A1 block 32µM*, GoLoco inh red 5%, Sfp inh inconclusive, NPSR antagonist -17%[46.1 µM], KDM4E inh -9% and Coupling enz 2.
Screening CCCC(=O)Nc1c(-c2ccccc2)c(=O)c(C)nn1-c1ccc(C)cc1 returned GoLoco inh red -6%, Sfp inh 10%, NPSR antagonist -4%, KDM4E inh -6% and Coupling enz 3.
`CC1CN(C(=S)c2cccc([N+](=O)[O-])c2)CC(C)O1` (configuration not stated) gave ALDH1A1 block 7.9µM*, GoLoco inh red -5%, Sfp inh 50µM*, NPSR antagonist 2%, KDM4E inh 3% and Coupling enz 1.
O=C1/C(=C/c2cccnc2)Oc2cc(OS(=O)(=O)c3ccc(F)cc3)ccc21 was read as ALDH1A1 block 8.9µM*, GoLoco inh red -1%, Sfp inh -19%, NPSR antagonist -27%[46.1 µM], KDM4E inh inconclusive and Coupling enz 2.
Screening O=C(O)CCc1nc(-c2ccccc2-n2cccc2)no1 returned ALDH1A1 block inconclusive and GoLoco inh red 1%[14.2 µM].
Screening CC1(C)CCC[C@@](C)([C@H]2CC[C@]3(C)[C@@H]2[C@H](O)C[C@@H]2[C@@]4(C)CC[C@H](O)C(C)(C)[C@@H]4[C@@H](O)C[C@]23C)O1 returned ALDH1A1 block 2%, GoLoco inh red 3%, Sfp inh 9% and Coupling enz 3.

Screening results as filed in PubChem.
